In test [1] the target is Aryl hydrocarbon receptor (Homo sapiens) (UniProt P35869). As to the kind of experiment: ATG_Ahr_CIS: Attagene CIS-FACTORIAL HepG2 Assay for human Aryl Hydrocarbon Receptor (Ahr) (AID 2282930; active means hit-call score of the fitted dose curve at least 0.9, where 1 is the maximum; inactive means score below 0.9). The settings on record: HepG2 AhR cis-factorial reporter transcription; actives raise or lower the signal. An outline of the steps: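 Endogenous factor activity is tracked through cis-promoter reporter units transfected into HepG2 cells. Transcript levels at 24 h are read by fluorescent RT-PCR and capillary electrophoresis, with activity in either direction scored relative to DMSO.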

Test [2] has as its target Nuclear receptor subfamily 1 group I member 3 (Homo sapiens) (UniProt Q14994). As to the kind of experiment: ATG_CAR_TRANS: Attagene TRANS-FACTORIAL HepG2 Assay for human Constitutive Androstane Receptor (CAR) (AID 2282969).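 Further: activators raise reporter mRNA above DMSO so AC50 marks induction.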 The settings on record: HepG2 Attagene TRANS-FACTORIAL CAR reporter. An outline of the steps: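 HepG2 cells transiently transfected with GAL4-UAS reporter units; TRANS format reads activity of exogenous chimeric NR-Gal4 protein. After 24 h dosing, reporter mRNA quantified by RT-PCR, 6-FAM labelling and capillary electrophoresis; gain of signal fitted against DMSO.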

Test [3] can be described thus: ATG_M_19_TRANS: Attagene TRANS-FACTORIAL HepG2 Assay for M19 Transcription Factor (Internal Marker) (AID 2282974). Conditions: HepG2 Attagene TRANS-FACTORIAL M19 internal marker reporter. An outline of the steps: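 Cells: human HepG2, transiently transfected with multiplexed reporter transcription units. Exposure: 24 h. Detection: RT-PCR of reporter mRNA with capillary electrophoresis. Analysis: gain-of-signal vs DMSO.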

Test [4] addresses Oxysterols receptor LXR-alpha (Homo sapiens) (UniProt Q13133). Kind of test: ATG_LXRa_TRANS: Attagene TRANS-FACTORIAL HepG2 Assay for human Liver X Receptor alpha (LXRa) (AID 2282980). The settings on record: HepG2 Attagene TRANS reporter, LXRa transactivation. A digest of the protocol:
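HepG2 cells transiently transfected with GAL4-UAS reporter units for chimeric NR-Gal4 proteins, exposed to chemicals for 24 h. Reporter mRNA quantified by RT-PCR and capillary electrophoresis; gain of signal fitted relative to DMSO.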

A short description of test [5]: ATG_M_32_TRANS: Attagene TRANS-FACTORIAL HepG2 Assay for M32 Transcription Factor (Internal Marker) (AID 2282984). The settings on record: HepG2 Attagene TRANS M32 internal marker reporter. A digest of the protocol:
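HepG2 cells transiently transfected with GAL4-UAS reporter units, dosed for 24 hours. Reporter mRNA quantified by RT-PCR, 6-FAM labelling, HpaI digestion and capillary electrophoresis; internal-marker signal fitted upward relative to DMSO.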

The target in test [6] is Nuclear receptor subfamily 4 group A member 2 (Homo sapiens) (UniProt P43354). Kind of test: ATG_NURR1_TRANS: Attagene TRANS-FACTORIAL HepG2 Assay for human Nuclear Receptor Related Protein 1 (NURR1) (AID 2282985). The settings on record: HepG2 Attagene TRANS reporter, mRNA readout. An outline of the steps: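 HepG2 cells transiently transfected with NURR1-Gal4 chimera and GAL4-UAS reporter units; after 24 hr compound exposure, reporter mRNA quantified by RT-PCR and capillary electrophoresis; gain of signal fitted against DMSO.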

The target of test [7] is human Peroxisome Proliferator-activated Receptor delta (PPARd), PPARD (gene 5467) (UniProt Q03181). Kind of test: ATG_PPARd_TRANS: Attagene TRANS-FACTORIAL HepG2 Assay for human Peroxisome Proliferator-activated Receptor delta (PPARd) (AID 2283002). An outline of the steps: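 Fluorescence from capillary electrophoresis of labelled RT-PCR reporter fragments gives the signal; DMSO sets baseline. Cells: HepG2 transiently carrying GAL4-UAS reporter units plus chimeric nuclear receptor-Gal4 proteins, exposed to chemicals for 24 h.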

Test [8] addresses Peroxisome proliferator-activated receptor gamma (Homo sapiens) (UniProt P37231). As to the kind of experiment: ATG_PPARg_TRANS: Attagene TRANS-FACTORIAL HepG2 Assay for human Peroxisome Proliferator-activated Receptor-gamma (PPARg) (AID 2283007). A digest of the protocol:
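A TRANS-format multiplexed reporter assay measures activity of an exogenous chimeric NR-Gal4 protein in HepG2 cells. After 24 h of chemical exposure, reporter transcripts are amplified, fluorescently labelled and sized by capillary electrophoresis, with gain of signal scored against DMSO.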

For test [9], the target named is human RAR-related Orphan Receptor beta (RORb), RORB (gene 6096) (UniProt Q92753). Kind of test: ATG_RORb_TRANS: Attagene TRANS-FACTORIAL HepG2 Assay for human RAR-related Orphan Receptor beta (RORb) (AID 2283010). An outline of the steps:
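HepG2 cells transiently transfected with GAL4-UAS reporter units expressing chimeric NR-Gal4 protein; reporter mRNA measured 24 h after dosing by RT-PCR, 6-FAM labelling and capillary electrophoresis. Gain-of-signal fitted relative to DMSO baseline.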

Test [10] addresses Retinoic acid receptor RXR-alpha (Homo sapiens) (UniProt P19793). As to the kind of experiment: ATG_RXRa_TRANS: Attagene TRANS-FACTORIAL HepG2 Assay for human Retinoid X Receptor alpha (RXRa) (AID 2283012). An outline of the steps: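 HepG2 cells transiently transfected with GAL4-UAS reporter units and chimeric RXRa-Gal4 protein, treated 24 h. Reporter mRNA measured by RT-PCR, fluorescent labelling, HpaI digestion and capillary electrophoresis. Induction fitted against DMSO.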

Test [11] deals with human Thyroid Receptor alpha (THRa1), THRA (gene 7067) (UniProt P10827). As to the kind of experiment: ATG_THRa1_TRANS: Attagene TRANS-FACTORIAL HepG2 Assay for human Thyroid Receptor alpha (THRa1) (AID 2283014). A digest of the protocol:
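HepG2 cells transiently transfected with chimeric NR-Gal4 and GAL4-UAS reporter units, dosed 24 h. Reporter mRNA quantified by RT-PCR, fluorescent labeling, HpaI digestion and capillary electrophoresis; gain-of-signal fit versus DMSO.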

Test [12] can be described thus: TOX21_p53_BLA_p4_viability: Viability Assessment in the Tox21 HCT-116 p53 Agonism Beta-lactamase Assay, Phase 4 (AID 2283597).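 Further: hits lower the luminescence signal meaning cytotoxicity.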 A digest of the protocol: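 HCT-116 p53-bla cells, 4000/well, dosed after 5 h attachment and incubated 16 h at 37 °C, 5% CO2. Viability from CellTiter-Glo ATP luminescence after 30 min at room temperature, taken after the beta-lactamase read; loss of signal indicates cytotoxicity.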

Test [13] in a line: CCTE_Harrill_HTTr_Viability_MCF7: CCTE's 6-hour Cell Viability Assessment for the High-Throughput Transcriptomics (HTTr) Platform, in MCF-7 cells cultured in DMEM + 10% fetal bovine serum, Harrill Lab (AID 2284010; active means hit-call score of the fitted dose curve at least 0.9, where 1 is the maximum; inactive means score below 0.9). A digest of the protocol: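 MCF-7 cells in DMEM + 10% FBS, 384-well, exposed 6 h to an eight-point dilution series. Membrane integrity scored by high-content imaging of propidium iodide exclusion; bidirectional fit versus DMSO.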

Test [14] is described as follows: CCTE_Harrill_HTTr_Apoptosis_MCF7: CCTE's 6-hour Apoptosis Assessment for the High-Throughput Transcriptomics (HTTr) Platform, in MCF-7 cells cultured in DMEM + 10% fetal bovine serum, Harrill Lab (AID 2284011; active means hit-call score of the fitted dose curve at least 0.9, where 1 is the maximum; inactive means score below 0.9). A digest of the protocol:
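MCF-7 cells in DMEM + 10% FBS exposed 6 h to chemicals over an eight-point dilution series. Caspase-3/7 activation imaged by high-content CellEvent Green staining; fitted bidirectionally versus DMSO.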

Test [15] addresses Retinoic acid receptor alpha (Homo sapiens) (UniProt P10276). As to the kind of experiment: ATG_DR5_RAR_CIS: Attagene CIS-FACTORIAL HepG2 Assay for human Retinoic Acid Receptor Alpha (RARE), DR5 submotif (AID 2282934; active means hit-call score of the fitted dose curve at least 0.9, where 1 is the maximum; inactive means score below 0.9). Conditions: HepG2 Attagene cis-factorial RARE DR5 reporter, mRNA; actives raise or lower the signal. A digest of the protocol:
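After 24 h of chemical exposure, transiently transfected HepG2 cells were lysed for total RNA; the DR5-regulated reporter transcript was quantified via RT-PCR and capillary electrophoresis, with activity fitted bidirectionally against DMSO.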

A short description of test [16]: ATG_GAL4_TRANS: Attagene TRANS-FACTORIAL HepG2 Assay for GAL4 (Internal Marker) (AID 2282976). Conditions: HepG2 Attagene TRANS GAL4 internal marker reporter. An outline of the steps:
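Background-control readout: GAL4-UAS reporter transcript in transiently transfected HepG2 cells after 24 h compound exposure. Measured by RT-PCR, 6-FAM primer extension, HpaI digest and capillary electrophoresis; gain-of-signal fit versus DMSO.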

A short description of test [17]: ACEA_ER_AUC_viability: ACEA Biosciences xCELLigence Real-Time Cell Analysis on Estrogen Receptor Agonism for Viability (AID 2283782).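 Further: continuous compound exposure with impedance area under curve over 80 h; hit means loss of impedance signal meaning reduced cell growth or viability.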 A digest of the protocol:
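T47D cells preconditioned in phenol red-free RPMI with charcoal-stripped FBS, then dosed with 8-point 1:4 series from 100 uM (up to 0.5% DMSO). Impedance monitored up to ~80 h; area-under-curve loss versus DMSO taken as viability.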

The target in test [18] is human RAR-related Orphan Receptor gamma (RORg), RORC (gene 6097) (UniProt P51449). Kind of test: ATG_RORg_TRANS: Attagene TRANS-FACTORIAL HepG2 Assay for human RAR-related Orphan Receptor gamma (RORg) (AID 2283011). A digest of the protocol:
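HepG2 cells transiently transfected with GAL4-UAS reporter units and chimeric RORg-Gal4 construct; after 24 h chemical exposure, reporter mRNA measured by RT-PCR with fluorescent capillary electrophoresis, gain of signal fitted against DMSO.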

For test [19], the target named is Estrogen-related receptor gamma (Homo sapiens) (UniProt P62508). As to the kind of experiment: ATG_ERRg_TRANS: Attagene TRANS-FACTORIAL HepG2 Assay for human Estrogen-Related Receptor gamma (ERRg) (AID 2282977).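 Further: hits increase reporter signal over DMSO so potencies reflect activators.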 Conditions: HepG2 Attagene TRANS reporter, ERRg transactivation. A digest of the protocol: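 HepG2 cells transiently transfected with multiplexed GAL4-UAS reporter units driven by chimeric NR-Gal4 proteins; 24 h exposure. Reporter mRNA quantified by RT-PCR, fluorescent labelling, HpaI digestion and capillary electrophoresis; gain of signal vs DMSO.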

SMILES strings stand for the structures. Records with an inconclusive call do not appear. The source made the active and inactive calls. How the source made its calls, unless noted: active means hit-call score of the fitted dose curve at least 0.9, where 1 is the maximum; inconclusive means response in the unintended direction; inactive means score below 0.9.

Sequence of Nuclear receptor subfamily 4 group A member 2 (Homo sapiens) (P43354 whole entry, looked up, the tested form may be a part): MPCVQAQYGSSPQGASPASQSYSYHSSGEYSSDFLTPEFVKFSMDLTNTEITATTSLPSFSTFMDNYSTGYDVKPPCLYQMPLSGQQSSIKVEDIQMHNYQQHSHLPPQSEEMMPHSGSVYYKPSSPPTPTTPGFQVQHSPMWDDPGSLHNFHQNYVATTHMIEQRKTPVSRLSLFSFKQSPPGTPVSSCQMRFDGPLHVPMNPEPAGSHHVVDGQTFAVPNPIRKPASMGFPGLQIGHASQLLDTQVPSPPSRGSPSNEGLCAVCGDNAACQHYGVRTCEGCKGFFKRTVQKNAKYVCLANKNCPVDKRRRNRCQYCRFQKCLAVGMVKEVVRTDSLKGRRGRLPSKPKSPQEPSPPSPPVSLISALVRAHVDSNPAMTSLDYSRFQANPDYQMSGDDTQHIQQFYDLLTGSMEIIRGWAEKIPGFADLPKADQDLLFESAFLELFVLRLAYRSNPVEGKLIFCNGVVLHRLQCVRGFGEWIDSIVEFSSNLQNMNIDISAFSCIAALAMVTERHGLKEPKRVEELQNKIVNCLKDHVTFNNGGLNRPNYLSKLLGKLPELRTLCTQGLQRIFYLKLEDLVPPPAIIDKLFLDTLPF
Sequence of Peroxisome proliferator-activated receptor gamma (Homo sapiens) (P37231 whole entry, looked up, the tested form may be a part): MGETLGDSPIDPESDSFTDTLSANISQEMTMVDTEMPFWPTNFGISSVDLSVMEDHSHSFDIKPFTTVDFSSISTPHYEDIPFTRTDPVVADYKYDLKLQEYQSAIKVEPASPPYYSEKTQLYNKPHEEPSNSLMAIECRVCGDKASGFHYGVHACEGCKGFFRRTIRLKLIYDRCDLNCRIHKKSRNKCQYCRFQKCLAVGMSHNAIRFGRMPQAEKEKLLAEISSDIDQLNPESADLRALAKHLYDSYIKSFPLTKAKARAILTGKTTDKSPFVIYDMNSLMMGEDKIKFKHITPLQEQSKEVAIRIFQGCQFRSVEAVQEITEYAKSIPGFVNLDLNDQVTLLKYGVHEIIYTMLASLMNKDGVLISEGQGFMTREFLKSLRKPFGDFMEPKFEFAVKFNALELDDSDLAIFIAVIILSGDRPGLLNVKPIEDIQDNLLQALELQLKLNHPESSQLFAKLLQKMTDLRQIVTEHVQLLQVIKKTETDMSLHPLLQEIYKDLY
Sequence of Nuclear receptor subfamily 1 group I member 3 (Homo sapiens) (Q14994 whole entry, looked up, the tested form may be a part): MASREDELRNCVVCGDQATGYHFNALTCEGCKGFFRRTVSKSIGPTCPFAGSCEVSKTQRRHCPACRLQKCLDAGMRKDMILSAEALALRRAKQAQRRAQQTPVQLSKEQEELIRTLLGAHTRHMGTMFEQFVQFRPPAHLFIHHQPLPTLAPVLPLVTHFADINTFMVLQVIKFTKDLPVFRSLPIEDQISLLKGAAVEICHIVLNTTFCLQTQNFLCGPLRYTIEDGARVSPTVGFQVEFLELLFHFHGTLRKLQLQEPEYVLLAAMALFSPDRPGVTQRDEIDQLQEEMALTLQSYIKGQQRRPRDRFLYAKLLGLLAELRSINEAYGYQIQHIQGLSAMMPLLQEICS
Sequence of human Thyroid Receptor alpha (THRa1), THRA (gene 7067) (P10827 whole entry, looked up, the tested form may be a part): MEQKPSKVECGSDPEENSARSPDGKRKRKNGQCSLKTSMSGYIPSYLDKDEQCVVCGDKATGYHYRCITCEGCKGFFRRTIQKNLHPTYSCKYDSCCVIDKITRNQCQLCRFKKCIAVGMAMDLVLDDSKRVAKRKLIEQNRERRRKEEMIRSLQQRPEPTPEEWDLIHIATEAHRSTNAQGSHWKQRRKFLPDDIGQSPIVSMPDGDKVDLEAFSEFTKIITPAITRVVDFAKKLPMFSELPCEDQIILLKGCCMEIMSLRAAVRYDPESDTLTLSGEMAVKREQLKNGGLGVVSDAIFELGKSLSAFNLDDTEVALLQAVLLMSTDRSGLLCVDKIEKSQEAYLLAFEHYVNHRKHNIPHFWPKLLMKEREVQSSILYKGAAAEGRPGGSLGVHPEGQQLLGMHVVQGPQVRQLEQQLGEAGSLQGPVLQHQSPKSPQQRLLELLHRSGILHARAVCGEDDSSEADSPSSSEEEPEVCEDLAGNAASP
Sequence of Retinoic acid receptor alpha (Homo sapiens) (P10276 whole entry, looked up): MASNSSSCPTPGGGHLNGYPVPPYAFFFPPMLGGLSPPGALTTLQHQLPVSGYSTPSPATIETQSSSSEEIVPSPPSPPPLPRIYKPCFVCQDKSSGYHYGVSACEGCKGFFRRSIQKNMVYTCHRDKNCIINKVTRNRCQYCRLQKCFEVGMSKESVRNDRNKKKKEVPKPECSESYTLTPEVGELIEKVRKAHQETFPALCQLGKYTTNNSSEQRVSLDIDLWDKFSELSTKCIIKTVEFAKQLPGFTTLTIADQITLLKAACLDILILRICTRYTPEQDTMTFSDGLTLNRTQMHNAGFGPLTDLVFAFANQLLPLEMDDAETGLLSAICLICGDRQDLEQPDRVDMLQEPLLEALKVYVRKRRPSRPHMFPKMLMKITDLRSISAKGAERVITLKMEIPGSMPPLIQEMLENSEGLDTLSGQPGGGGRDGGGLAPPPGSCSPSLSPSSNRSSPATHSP
Sequence of Oxysterols receptor LXR-alpha (Homo sapiens) (Q13133 whole entry, looked up, the tested form may be a part): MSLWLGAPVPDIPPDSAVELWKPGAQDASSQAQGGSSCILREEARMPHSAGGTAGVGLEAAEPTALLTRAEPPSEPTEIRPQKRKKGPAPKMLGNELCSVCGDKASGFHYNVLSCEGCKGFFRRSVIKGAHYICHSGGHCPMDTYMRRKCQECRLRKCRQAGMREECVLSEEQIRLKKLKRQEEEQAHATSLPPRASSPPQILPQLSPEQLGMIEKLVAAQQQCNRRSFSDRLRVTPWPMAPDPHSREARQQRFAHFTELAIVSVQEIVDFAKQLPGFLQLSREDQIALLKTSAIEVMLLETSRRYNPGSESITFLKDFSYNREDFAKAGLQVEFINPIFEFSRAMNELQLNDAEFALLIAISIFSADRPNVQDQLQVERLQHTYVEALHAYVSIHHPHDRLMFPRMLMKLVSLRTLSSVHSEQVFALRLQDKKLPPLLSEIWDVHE
Sequence of Aryl hydrocarbon receptor (Homo sapiens) (P35869 whole entry, looked up): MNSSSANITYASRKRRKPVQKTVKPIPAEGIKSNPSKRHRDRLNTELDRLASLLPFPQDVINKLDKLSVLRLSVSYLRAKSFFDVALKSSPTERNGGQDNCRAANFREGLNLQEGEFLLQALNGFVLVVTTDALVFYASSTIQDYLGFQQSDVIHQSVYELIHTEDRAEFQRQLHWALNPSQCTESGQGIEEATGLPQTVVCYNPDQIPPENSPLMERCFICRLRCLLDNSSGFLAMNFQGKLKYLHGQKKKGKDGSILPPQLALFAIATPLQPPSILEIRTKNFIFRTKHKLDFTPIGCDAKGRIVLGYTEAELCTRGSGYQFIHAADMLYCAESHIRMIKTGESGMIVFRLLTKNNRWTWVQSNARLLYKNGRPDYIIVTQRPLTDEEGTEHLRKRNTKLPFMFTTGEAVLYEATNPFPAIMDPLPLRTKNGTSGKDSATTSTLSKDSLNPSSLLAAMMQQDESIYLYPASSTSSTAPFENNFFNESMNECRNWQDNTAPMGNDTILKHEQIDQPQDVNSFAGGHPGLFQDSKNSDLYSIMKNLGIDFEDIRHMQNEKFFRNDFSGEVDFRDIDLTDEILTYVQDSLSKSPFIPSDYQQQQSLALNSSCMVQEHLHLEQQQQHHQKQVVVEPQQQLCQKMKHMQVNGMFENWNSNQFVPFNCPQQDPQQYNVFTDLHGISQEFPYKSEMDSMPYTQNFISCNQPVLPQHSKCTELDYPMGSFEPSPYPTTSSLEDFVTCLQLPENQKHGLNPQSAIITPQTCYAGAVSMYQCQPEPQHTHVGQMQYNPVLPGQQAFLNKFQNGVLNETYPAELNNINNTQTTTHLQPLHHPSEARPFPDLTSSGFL
Sequence of Estrogen-related receptor gamma (Homo sapiens) (P62508 whole entry, looked up, the tested form may be a part): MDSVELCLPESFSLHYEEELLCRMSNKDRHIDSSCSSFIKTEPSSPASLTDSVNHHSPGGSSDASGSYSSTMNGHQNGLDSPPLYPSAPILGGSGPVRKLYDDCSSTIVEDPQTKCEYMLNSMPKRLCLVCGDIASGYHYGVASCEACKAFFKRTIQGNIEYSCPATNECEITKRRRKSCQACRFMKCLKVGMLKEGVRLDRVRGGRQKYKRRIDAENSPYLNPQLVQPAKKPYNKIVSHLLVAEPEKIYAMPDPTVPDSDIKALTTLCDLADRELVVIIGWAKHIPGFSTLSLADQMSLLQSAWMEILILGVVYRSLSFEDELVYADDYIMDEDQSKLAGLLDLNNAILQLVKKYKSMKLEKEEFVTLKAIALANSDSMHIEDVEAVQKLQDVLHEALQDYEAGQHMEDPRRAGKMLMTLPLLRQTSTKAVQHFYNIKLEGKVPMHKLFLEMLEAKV
Sequence of human RAR-related Orphan Receptor beta (RORb), RORB (gene 6096) (Q92753 whole entry, looked up, the tested form may be a part): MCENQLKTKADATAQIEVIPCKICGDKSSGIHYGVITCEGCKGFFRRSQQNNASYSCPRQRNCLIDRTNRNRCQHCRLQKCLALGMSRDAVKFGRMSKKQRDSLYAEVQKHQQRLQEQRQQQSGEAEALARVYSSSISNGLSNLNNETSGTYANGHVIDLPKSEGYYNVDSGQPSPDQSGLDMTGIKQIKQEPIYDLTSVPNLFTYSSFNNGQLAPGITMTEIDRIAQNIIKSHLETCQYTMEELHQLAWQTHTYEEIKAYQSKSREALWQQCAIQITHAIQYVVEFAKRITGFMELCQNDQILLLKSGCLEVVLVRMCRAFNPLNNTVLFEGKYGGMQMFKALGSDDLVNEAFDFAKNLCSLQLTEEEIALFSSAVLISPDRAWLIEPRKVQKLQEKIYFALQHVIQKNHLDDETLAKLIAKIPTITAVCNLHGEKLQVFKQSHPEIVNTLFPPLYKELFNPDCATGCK

Broadly, the AC50 is the concentration giving half of the maximal activity seen. Regarding `CC1=C(CC(=O)O)c2cc(F)ccc2/C1=C\c1ccc(S(C)=O)cc1` (stereo not drawn), the AC50 in test [1] is 3.48 µM (active); in [8], 24.2 µM (active). Besides, the compound was called inactive in test [2], in [3], in test [4], in [5], in test [6] and in test [7]. The outcome in test [9], in test [10], in test [11], in [12], in test [13] and in test [14] was inactive.
Take `CC(C)CC(=O)O`: the compound was classed as inactive in [15], in test [2], in test [16], in [9], in [12] and in test [17]. Further, the outcome in test [13] and in [14] was inactive.
Consider `CC(O)(P(=O)(O)O)P(=O)(O)O`, for which the compound was classed as inactive in test [1], in test [16], in test [4] and in test [11].
Consider `CCCC(=O)OC/C=C(\C)CCC=C(C)C`, for which the compound was classed as inactive in [15], in test [2], in test [3], in [16], in test [6] and in test [8]. For the same compound, the outcome in [18] and in test [11] was inactive. Moreover, the AC50 in [17] is 68.8 µM (active).
`CCCCC(CC)COC(=O)CS` (stereo not drawn): the compound was classed as inactive in test [15], in test [3], in test [16], in [19], in test [5] and in test [6]. Besides, the call in test [12] and in test [17] was inactive.
Turning to `COC(=O)CCSCCC(=O)OC`, the call in test [15], in [3], in [19], in [5] and in test [11] was inactive.
For the compound `CCCOCCC`, the result in test [15], in test [2], in test [16], in test [4], in [6] and in [8] was inactive. Moreover, the compound was classed as inactive in test [12] and in test [17].
With `CC(=O)Nc1c(I)c(NC(C)=O)c(I)c(C(=O)O)c1I`, the outcome in test [15] and in test [6] was inactive.

(Values after PubChem BioAssay (EPA / NIEHS).)
